Results: PubChem BioAssay (NCI)
Compounds without any hit were thinned out: in the full panel of roughly 83,000, 20% have a hit.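 Note: values are percent growth. 100 is the growth of untreated cells, values between 100 and 0 indicate rising inhibition; between -100 and 0 indicates cell death.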 A number with no mark means an inactive call. Active and inactive are the calls of the source. How the source made its calls: active means growth percent below 10; inactive means the rest.

How the values were obtained:
Assay in all cases: NCI-60 one-dose screen, 48 h (100 = growth as untreated, 0 = no growth, -100 = all killed)
Conditions in all cases: 10 µM
[1] = system: NCI-H23 lung
[2] = system: NCI-H226 lung
[3] = system: NCI-H322M lung
[4] = system: HOP-62 NSCLC
[5] = system: NCI-H460 lung
[6] = system: NCI-H522 lung
[7] = system: A549/ATCC NSCLC
[8] = system: 786-0 renal
[9] = system: COLO 205 colon
[10] = system: DU-145 prostate
[11] = system: K-562 leukemia
[12] = system: MALME-3M melanoma
[13] = system: MDA-MB-231 breast
[14] = system: RXF 393 renal
[15] = system: SF-268 CNS
[16] = system: SF-295 CNS
[17] = system: SF-539 CNS
[18] = system: UACC-257 melanoma
[19] = system: M14 melanoma
[20] = system: HCT-15 colon

Compound	growth [1]	growth [2] [%]	growth [3]	growth [4] [%]	growth [5]	growth [6]	growth [7] [%]	growth [8]	growth [9]	growth [10]	growth [11]	growth [12]	growth [13] [%]	growth [14]	growth [15] [%]	growth [16]	growth [17]	growth [18]	growth [19]	growth [20]
CC1=C(N2CCOCC2)C(N2CCOCC2)=C(C)C(=O)C1=O	103%	98.2	114%	93.6	104%	99.1%	102	102%	103%	108%	93%	101%	115	101%	93.3	97.2%	103%	91.5%	103%	99.6%
O=C(c1cccs1)c1ccccc1Cc1ccccc1	102%	92.3	83.6%	96.6	107%	100%	89.1	108%	116%	128%	98.2%	110%	88.6	99.5%	115	98.3%	112%	92.8%	118%	103%
Nc1nc(-c2ccccc2Cl)cc(-c2ccc(Cl)cc2Cl)n1	75.4%	87.7	89.5%	76.2	49.8%	68.5%	52.7	90.2%	64.9%	91.4%	27.3%	86.6%	65	75.8%	65.9	38.7%	72.2%	93%	53.5%	90.2%
CCOC(=O)N1C=CC2C=CC1C1C=CC=CC2N1C(=O)OCC (stereo not given)	108%	91	106%	106	103%	89.3%	94.8	105%	117%	112%	47.8%	94.8%	87	86.8%	101	116%	81.2%	87.7%	89.5%	86.2%
NC(=S)N=Nc1c(O)c2ccccc2c2ccccc12	6.64% (active)	94.2	82.3%	29.8	51.9%	44.8%	23.7	101%	92.3%	-8.94% (active)	42.2%	60.5%	76.7	99.4%	56.7	82.7%	16.1%	-61.3% (active)	-68.6% (active)	23.3%
CS(=O)(=O)Nc1cccc(-c2cc(-c3ccccc3Cl)c(C#N)c(N)n2)c1	38.7%	53.4	51.8%	45.8	5.56% (active)	-7.33% (active)	29.4	46.7%	-0.179% (active)	8.95% (active)	14.1%	24.8%	49.1	6.08% (active)	49.2	7.3% (active)	-14.4% (active)	74.3%	23.4%	30.1%
COc1ccc(-n2c(SCc3cc(OC)c(OC)c(OC)c3)nc3ccc(C)cc3c2=O)cc1	69.2%	73.4	80.3%	65.2	73.8%	39.4%	51	84.1%	32.7%	94.9%	16.9%	59.7%	59.8	52.8%	80.6	51.4%	77.7%	77.3%	53.8%	33.6%
Cc1ccc(S(=O)(=O)OCCN(CCOS(=O)(=O)c2ccc(C)cc2)c2c[nH]c(=O)[nH]c2=O)cc1	108%	99.2	105%	108	114%	125%	101	112%	115%	124%	105%	117%	109	106%	108	112%	96.4%	91.4%	105%	99.7%
C[C@@H]1C=C2C(=O)O[C@@H]3CC[C@H](C1)[C@]23O	80.6%	106	82.5%	71.7	80.9%	2.22% (active)	67.1	103%	74%	-25.9% (active)	27.5%	93.2%	89	9.76% (active)	93.3	114%	90.8%	46.8%	80.2%	62.5%
COc1ccc(-c2cc(/C=C3\C(=O)Nc4ccc(Cl)cc43)[nH]n2)cc1OC	101%	85.5	70.6%	97.7	79.9%	89%	89.5	102%	89.7%	76.4%	100%	87.3%	79.6	88.5%	85.8	99.6%	82.2%	132%	101%	77.5%
Cc1cc(Cc2cc(C)c(O)c(C)c2)cc(C)c1O	74.1%	96.6	68.2%	49.8	29.1%	28.5%	36.8	56.2%	104%	78.3%	13.2%	46.5%	59.6	58.1%	64.1	42.6%	37.2%	51.5%	29.9%	38.2%
COc1ccc(C(=O)/C=C/c2cc(-c3cc(OC)c(OC)c(OC)c3)n[nH]2)cc1	87.3%	53.3	-6.79% (active)	17.6	2.79% (active)	-0.12% (active)	34.5	10.4%	30.5%	26.3%	5.85% (active)	69%	38.5	30.1%	31.2	-23.8% (active)	-25.6% (active)	70.8%	54.6%	8.52% (active)
COc1ccc2c(c1)nc(N)c1c3cccnc3cn21	33.9%	69.4	72.5%	42	1.19% (active)	-2.48% (active)	11.8	22.7%	-31.5% (active)	5.32% (active)	18.4%	66.3%	22.4	34.8%	34.4	-16.6% (active)	10.2%	67.1%	9.28% (active)	19.5%
CSCCCNC(=O)c1ccc2c(c1)/C(=C/c1[nH]c(C)cc1C)C(=O)N2	28.6%	41.8	50.4%	35.5	30.8%	41%	29.2	6.49% (active)	31.5%	27.9%	49.1%	-9.58% (active)	20.9	-31% (active)	31.6	29.2%	13.2%	48.9%	8.79% (active)	22.5%
C#Cc1ccc(-n2c(/C=C/c3ccc(O)c(OC)c3)nc3ncccc3c2=O)cc1	102%	93.9	98.2%	95.3	103%	79%	90.3	105%	109%	111%	80%	95%	98.5	100%	95	104%	97.2%	87.8%	101%	90.5%
CCOC(=O)CCC(NC(=O)c1ccc(N)cc1)C(=O)OCC (stereo not given)	99.1%	103	108%	96	118%	80.5%	99.4	110%	105%	112%	112%	88.2%	126	129%	99.7	136%	97.6%	101%	91.3%	98.7%
